Out of some 5,500 compounds screened, about 2,000 (36%) were called active. Inconclusive results (about 18%) are left out. Cut-off read from the data, not from the text of the source: active = normalized growth mostly below about 0.91 (no sharp cut-off); inconclusive = no clear call, values can overlap the other calls; inactive = mostly above about 0.92. Some of the results follow.
Assay: chemical genetic growth profiling, strain panel (AID 1159580);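 note: tested at 20 µM; growth read once vehicle control cultures reached saturation at 30 °C; 1 = growth at the plate median or of vehicle wells; lower values mean less growth of the strain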
Conditions: growth OD

Measured: normalized growth

CCCC1O[C@@H]2CC3C4CCC5=CC(=O)C=CC5(C)C4[C@@H](O)CC3(C)[C@]2(C(=O)CO)O1 (some centres not stated)
inactive: S. cerevisiae deletion strains, locus YJR075W, strain HOC1, active compounds read low 1 | S. cerevisiae deletion strains, locus YKL009W, strain mrt4, active compounds read low 1.03 | S. cerevisiae deletion strains, locus YKL068W, active compounds read low 1 | S. cerevisiae deletion strains, locus YKL085W, strain MDH1 (second series), active compounds read low 0.994 | S. cerevisiae deletion strains, locus YKL085W, strain MDH1, active compounds read low 0.994 | S. cerevisiae deletion strains, locus YKL160W, strain elf1, active compounds read low 1.01 | S. cerevisiae deletion strains, locus YKL190W, strain CNB1, active compounds read low 0.995 | S. cerevisiae deletion strains, locus YKR001C, strain vps1, active compounds read low 0.997 | S. cerevisiae deletion strains, locus YKR026C, strain gcn3, active compounds read low 1.01 | S. cerevisiae deletion strains, locus YKR091W, strain srl3, active compounds read low 1 | S. cerevisiae deletion strains, locus YLL001W, strain dnm1, active compounds read low 1.02 | S. cerevisiae deletion strains, locus YLL026W, active compounds read low 1.01 | S. cerevisiae deletion strains, locus YLL041C, strain sdh2, active compounds read low 1.01 | S. cerevisiae deletion strains, locus YLR027C, strain aat2, active compounds read low 1 | S. cerevisiae deletion strains, locus YLR039C, strain RIC1, active compounds read low 1.02 | S. cerevisiae deletion strains, locus YLR058C, strain SHM2, active compounds read low 1 | S. cerevisiae deletion strains, locus YLR102C, strain apc9, active compounds read low 1.02 | S. cerevisiae deletion strains, locus YLR113W, strain HOG1, active compounds read low 0.931 | S. cerevisiae deletion strains, locus YLR221C, strain rsa3, active compounds read low 0.986 | S. cerevisiae deletion strains, locus YLR258W, strain gsy2, active compounds read low 1.02 | S. cerevisiae deletion strains, locus YLR262C, strain YPT6 (second series), active compounds read low 1 | S. cerevisiae deletion strains, locus YLR262C, strain YPT6, active compounds read low 1 | S. cerevisiae deletion strains, locus YLR268W, strain sec22, active compounds read low 1 | S. cerevisiae deletion strains, locus YLR320W, strain mms22, active compounds read low 1.01 | S. cerevisiae deletion strains, locus YLR330W, strain CHS5, active compounds read low 1 | S. cerevisiae deletion strains, locus YLR342W, strain FKS1 (second series), active compounds read low 1.02 | S. cerevisiae deletion strains, locus YLR342W, strain FKS1, active compounds read low 1.01 | S. cerevisiae deletion strains, locus YLR357W, strain rsc2, active compounds read low 1.03 | S. cerevisiae deletion strains, locus YLR370C, strain arc18, active compounds read low 1.01 | S. cerevisiae deletion strains, locus YLR371W, strain rom2, active compounds read low 1.02 | S. cerevisiae deletion strains, locus YLR384C, strain iki3, active compounds read low 1.01 | S. cerevisiae deletion strains, locus YLR418C, strain cdc73, active compounds read low 0.978 | S. cerevisiae deletion strains, locus YML016C, strain PPZ1, active compounds read low 1.01 | S. cerevisiae deletion strains, locus YML032C, strain rad52, active compounds read low 1.04 | S. cerevisiae deletion strains, locus YML120C, strain ndi1, active compounds read low 1 | S. cerevisiae deletion strains, locus YML124C, strain tub3, active compounds read low 1.01 | S. cerevisiae deletion strains, locus YMR058W, strain fet3, active compounds read low 1 | S. cerevisiae deletion strains, locus YMR078C, strain ctf18, active compounds read low 1.02 | S. cerevisiae deletion strains, locus YMR125W, strain sto1, active compounds read low 1 | S. cerevisiae deletion strains, locus YMR129W, active compounds read low 1.01 | S. cerevisiae deletion strains, locus YMR205C, strain PFK2, active compounds read low 1 | S. cerevisiae deletion strains, locus YMR223W, strain ubp8, active compounds read low 1.03 | S. cerevisiae deletion strains, locus YMR231W, strain pep5, active compounds read low 1.01 | S. cerevisiae deletion strains, locus YMR263W, strain SAP30, active compounds read low 0.999 | S. cerevisiae deletion strains, locus YMR307W, strain GAS1, active compounds read low 1.06 | S. cerevisiae deletion strains, locus YNL067W, strain RPL9B, active compounds read low 0.99 | S. cerevisiae deletion strains, locus YNL071W, strain lat1, active compounds read low 1 | S. cerevisiae deletion strains, locus YNL128W, strain TEP1, active compounds read low 1 | S. cerevisiae deletion strains, locus YNL153C, strain GIM3, active compounds read low 0.992 | S. cerevisiae deletion strains, locus YNL183C, strain NPR1, active compounds read low 0.962 | S. cerevisiae deletion strains, locus YNL209W, strain ssb2, active compounds read low 1.02 | S. cerevisiae deletion strains, locus YNL233W, strain BNI4, active compounds read low 1.01 | S. cerevisiae deletion strains, locus YNL248C, strain rpa49, active compounds read low 1.04 | S. cerevisiae deletion strains, locus YNL250W, strain rad50, active compounds read low 1.02 | S. cerevisiae deletion strains, locus YNL271C, strain bni1, active compounds read low 1.02 | S. cerevisiae deletion strains, locus YNL298W, strain CLA4, active compounds read low 1.02 | S. cerevisiae deletion strains, locus YNL307C, strain MCK1, active compounds read low 1.03 | S. cerevisiae deletion strains, locus YNL322C, strain KRE1 (second series), active compounds read low 1.01 | S. cerevisiae deletion strains, locus YNL322C, strain KRE1, active compounds read low 1 | S. cerevisiae deletion strains, locus YNR049C, strain mso1, active compounds read low 0.997 | S. cerevisiae deletion strains, locus YNR052C, strain pop2, active compounds read low 1.02 | S. cerevisiae deletion strains, locus YOL006C, strain TOP1, active compounds read low 1 | S. cerevisiae deletion strains, locus YOL012C, strain htz1 1.19 | S. cerevisiae deletion strains, locus YOL147C, strain pex11, active compounds read low 1.02 | S. cerevisiae deletion strains, locus YOR001W, strain rrp6, active compounds read low 0.975 | S. cerevisiae deletion strains, locus YOR061W, strain CKA2, active compounds read low 1 | S. cerevisiae deletion strains, locus YOR069W, strain VPS5, active compounds read low 1 | S. cerevisiae deletion strains, locus YOR070C, strain gyp1, active compounds read low 1.01 | S. cerevisiae deletion strains, locus YOR080W, strain dia2, active compounds read low 0.999 | S. cerevisiae deletion strains, locus YOR083W, strain WHI5, active compounds read low 0.991 | S. cerevisiae deletion strains, locus YOR106W, strain vam3, active compounds read low 1.03 | S. cerevisiae deletion strains, locus YOR136W, strain idh2, active compounds read low 1.03 | S. cerevisiae deletion strains, locus YOR144C, strain elg1, active compounds read low 1.01 | S. cerevisiae deletion strains, locus YOR184W, strain ser1, active compounds read low 1.05 | S. cerevisiae deletion strains, locus YOR231W, strain MKK1, active compounds read low 0.961 | S. cerevisiae deletion strains, locus YOR265W, strain rbl2, active compounds read low 1 | S. cerevisiae deletion strains, locus YOR270C, strain vph1, active compounds read low 1.06 | S. cerevisiae deletion strains, locus YOR290C, strain snf2, active compounds read low 1.03 | S. cerevisiae deletion strains, locus YOR316C, strain cot1, active compounds read low 1.02 | S. cerevisiae deletion strains, locus YPL051W, strain arl3, active compounds read low 0.998 | S. cerevisiae deletion strains, locus YPL055C, strain LGE1, active compounds read low 0.999 | S. cerevisiae deletion strains, locus YPL078C, strain atp4, active compounds read low 1.02 | S. cerevisiae deletion strains, locus YPL106C, strain sse1, active compounds read low 1.08 | S. cerevisiae deletion strains, locus YPL240C, strain hsp82, active compounds read low 0.995 | S. cerevisiae deletion strains, locus YPL241C, strain CIN2, active compounds read low 0.998 | S. cerevisiae deletion strains, locus YPL256C, strain CLN2, active compounds read low 1.03 | S. cerevisiae deletion strains, locus YPR119W, strain clb2, active compounds read low 1.01 | S. cerevisiae deletion strains, locus YPR141C, strain kar3, active compounds read low 1.02 | S. cerevisiae deletion strains, locus YPR163C, strain tif3, active compounds read low 1.03 | S. cerevisiae deletion strains, locus YPR167C, strain met16, active compounds read low 1.02 | S. cerevisiae deletion strains, strain wtn01, active compounds read low 0.984 | S. cerevisiae strains, strain wild type, active compounds read low 0.999
